Test [1] deals with rat Monoamine Oxidase, MAO-A, Peripheral (MAOAP), gene 29253. Description: NVS_ENZ_rMAOAP: NovaScreen (NVS) Enzymatic Assay for rat Monoamine Oxidase, MAO-A, Peripheral (MAOAP) (AID 2283237). The method in brief:
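Rat liver mitochondrial membranes served as the MAO-A source, with enzyme activity measured by radiometric scintillation counting 1.17 hours after dosing. Loss of signal was fitted against DMSO; primary screen used 25 uM in duplicate, follow-up used concentration series.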

In test [2] the target is rat Monoamine Oxidase, MAO-B, Central (MAOBC), Maob (gene 25750) (UniProt P19643). Description: NVS_ENZ_rMAOBC: NovaScreen (NVS) Enzymatic Assay for rat Monoamine Oxidase, MAO-B, Central (MAOBC) (AID 2283238). The method in brief:
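MAO-B activity in rat brain tissue preparation, cell-free, measured radiometrically by scintillation counting 1.17 h after dosing. Screened in duplicate at 25 uM; actives then in concentration-response up to 50 uM. Loss of signal versus DMSO scored.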

For test [3], the target named is rat Monoamine Oxidase, MAO-B, Peripheral (MAOBP), Maob (gene 25750) (UniProt P19643). Description: NVS_ENZ_rMAOBP: NovaScreen (NVS) Enzymatic Assay for rat Monoamine Oxidase, MAO-B, Peripheral (MAOBP) (AID 2283242).
In test [4] the test system is rat Monoamine Oxidase, MAO-A, Central (MAOAC), gene 29253. Description: NVS_ENZ_rMAOAC: NovaScreen (NVS) Enzymatic Assay for rat Monoamine Oxidase, MAO-A, Central (MAOAC) (AID 2283243).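 Note: potency refers to inhibition seen as signal drop below DMSO baseline.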 The method in brief:
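Steps: rat brain protein extract dosed with test chemical (25 uM, duplicate, primary); incubated 1.5 h; radiolabelled product separated from substrate and counted. Signal loss versus DMSO scored as inhibition.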

Test [5] has as its target human Adenosine A1 Receptor (AdoRA1), ADORA1 (gene 134) (UniProt P30542). Description: NVS_GPCR_hAdoRA1: NovaScreen (NVS) G Protein-Coupled Receptor Assay for human Adenosine A1 Receptor (AdoRA1) (AID 2283254). The method in brief: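 Each chemical is first tested twice at 25 uM, actives later in dilution series, against a radioligand bound to human cortex membranes; after 1 h, filter-retained counts are compared with DMSO controls, lower signal indicating displacement.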

Test [6] addresses human Adenosine A2a Receptor (AdoRA2a), ADORA2A (gene 135) (UniProt P29274). Description: NVS_GPCR_hAdoRA2a: NovaScreen (NVS) G Protein-Coupled Receptor Assay for human Adenosine A2a Receptor (AdoRA2a) (AID 2283256). An outline of the steps:
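Radioligand displacement on HEK293-derived membrane protein, cell-free; filter-based scintillation counting 1.5 hours after dosing, loss of signal vs DMSO. Single-point duplicate screen at 25 uM, actives retested in concentration series.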

The target in test [7] is human Serotonin, 5-Hydroxytryptamine Receptor 7 (5HT7), HTR7 (gene 3363) (UniProt P34969). Description: NVS_GPCR_h5HT7: NovaScreen (NVS) G Protein-Coupled Receptor Assay for human Serotonin, 5-Hydroxytryptamine Receptor 7 (5HT7) (AID 2283255).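 Note: hits reduce specific radioligand binding relative to DMSO.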 The method in brief: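 Radioligand displacement on membranes from CHO cells expressing human 5HT7, 1 h incubation, filter-based scintillation counting. Primary screen used a single 25 uM concentration in duplicate; actives were followed up in concentration series.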

Test [8] concerns guinea pig Leukotriene B4 Receptor (LTB4), gene 100379538. Description: NVS_GPCR_gLTB4: NovaScreen (NVS) G Protein-Coupled Receptor Assay for guinea pig Leukotriene B4 Receptor (LTB4) (AID 2283247). An outline of the steps:
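Radioligand displacement on guinea pig spleen membranes, filter-based scintillation counting 2 h after dosing. Primary duplicate single point at 25 uM; hits over threshold (e.g. 30% inhibition) run in concentration-response up to 50 uM, DMSO baseline.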

Test [9] can be described thus: NVS_GPCR_bNPY_NonSelective: NovaScreen (NVS) G Protein-Coupled Receptor Assay for bovine Neuropeptide Y (NPY) Receptor, Non-selective Binding (AID 2283245). The method in brief:
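Bovine hippocampal membranes incubated 1 hour with radioligand and test chemical. Bound ligand measured by filter-based scintillation counting. Single-concentration screen at 25 uM in duplicate, then concentration-response up to 50 uM.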

In test [10] the target is guinea pig Opioid, Kappa 1 Receptor (OpiateK), OPRK1 (gene 100135587) (UniProt P41144). Description: NVS_GPCR_gOpiateK: NovaScreen (NVS) G Protein-Coupled Receptor Assay for guinea pig Opioid, Kappa 1 Receptor (OpiateK) (AID 2283252).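 Note: active means reduced radioligand binding relative to DMSO.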 An outline of the steps: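 Guinea pig cerebellar membranes, radioligand displacement with filter-based scintillation counting, 2 h after dosing. Primary screen single concentration 25 uM in duplicate; actives retested in concentration series; loss of binding fitted versus DMSO.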

The subject of test [11] is guinea pig Muscarinic, Peripheral (Mperiperal) Receptor, Non-selective Binding, gene 100379235. Description: NVS_GPCR_gMPeripheral_NonSelective: NovaScreen (NVS) G Protein-Coupled Receptor Assay for guinea pig Muscarinic, Peripheral (Mperiperal) Receptor, Non-selective Binding (AID 2283250). An outline of the steps:
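Guinea pig bladder membranes, radioligand binding read 1 h after dosing by filter scintillation counting; loss of signal vs DMSO. Primary duplicate screen at 25 uM, then concentration-response up to 50 uM.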

Test [12] deals with human Serotonin, 5-Hydroxytryptamine Receptor 6 (5HT6), HTR6 (gene 3362) (UniProt P50406). Description: NVS_GPCR_h5HT6: NovaScreen (NVS) G Protein-Coupled Receptor Assay for human Serotonin, 5-Hydroxytryptamine Receptor 6 (5HT6) (AID 2283253). An outline of the steps:
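Radioligand binding to 5HT6 in HEK293-derived membranes, cell-free, 1 h after dosing; bound ligand measured by filter-based scintillation counting. Primary screen in duplicate at 25 uM; actives retested in concentration series.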

Test [13] deals with bovine Dopamine Receptor (DR), Non-selective Binding, DRD1 (gene 281125) (UniProt Q95136). Description: NVS_GPCR_bDR_NonSelective: NovaScreen (NVS) G Protein-Coupled Receptor Assay for bovine Dopamine Receptor (DR), Non-selective Binding (AID 2283241). An outline of the steps: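 Bovine striatal membranes; radioligand displacement read by filtration and scintillation counting 1 h after dosing, loss of signal vs DMSO. Screened in duplicate at 25 uM, then concentration-response for hits.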

Test [14] addresses human Adrenergic, Alpha 2A Receptor (Adra2A), ADRA2A (gene 150) (UniProt P08913). Description: NVS_GPCR_hAdra2A: NovaScreen (NVS) G Protein-Coupled Receptor Assay for human Adrenergic, Alpha 2A Receptor (Adra2A) (AID 2283257). An outline of the steps:
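Radioligand filter-binding was run on HT29-derived membranes, cell-free, read by scintillation counting 1 h after dosing. Primary screening was in duplicate at 25 uM, with concentration series in follow-up. Loss of signal versus DMSO indicates displacement.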

Test [15] deals with Adenosine receptor A1 (Bos taurus) (UniProt P28190). Description: NVS_GPCR_bAdoR_NonSelective: NovaScreen (NVS) G Protein-Coupled Receptor Assay for bovine Adenosine Receptor (AdoR), Non-selective Binding (AID 2283244). An outline of the steps: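 Bovine striatal membranes, radioligand displacement binding, 1 h after dosing, filter-based scintillation counting. Screened in duplicate at 25 uM, then concentration-response up to 50 uM; loss of specific binding relative to DMSO.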

The subject of test [16] is bovine Histamine 1 Receptor (H1), gene 281231. Description: NVS_GPCR_bH1: NovaScreen (NVS) G Protein-Coupled Receptor Assay for bovine Histamine 1 Receptor (H1) (AID 2283246). The method in brief:
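Radioligand displacement on bovine cerebellar membranes, 1 h after dosing, filter-based scintillation read-out; loss of signal vs DMSO. Duplicate single-concentration screen at 25 uM, then concentration-response up to 50 uM for hits.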

Records with an inconclusive call do not appear. The source made the active and inactive calls. Rule for the calls: active = hit-call score of the fitted dose curve at least 0.9, where 1 is the maximum; inconclusive = response in the unintended direction; inactive = score below 0.9.

human Adenosine A1 Receptor (AdoRA1), ADORA1 (gene 134), sequence (P30542 whole entry, looked up): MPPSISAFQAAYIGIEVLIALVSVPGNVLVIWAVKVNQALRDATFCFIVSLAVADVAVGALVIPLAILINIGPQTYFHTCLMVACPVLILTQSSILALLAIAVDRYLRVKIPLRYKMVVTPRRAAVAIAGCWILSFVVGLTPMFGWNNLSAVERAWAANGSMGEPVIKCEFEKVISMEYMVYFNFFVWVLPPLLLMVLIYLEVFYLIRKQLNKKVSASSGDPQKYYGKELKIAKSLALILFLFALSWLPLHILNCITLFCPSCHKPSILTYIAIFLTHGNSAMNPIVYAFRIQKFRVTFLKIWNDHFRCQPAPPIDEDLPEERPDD
rat Monoamine Oxidase, MAO-B, Peripheral (MAOBP), Maob (gene 25750), sequence (P19643 whole entry, looked up): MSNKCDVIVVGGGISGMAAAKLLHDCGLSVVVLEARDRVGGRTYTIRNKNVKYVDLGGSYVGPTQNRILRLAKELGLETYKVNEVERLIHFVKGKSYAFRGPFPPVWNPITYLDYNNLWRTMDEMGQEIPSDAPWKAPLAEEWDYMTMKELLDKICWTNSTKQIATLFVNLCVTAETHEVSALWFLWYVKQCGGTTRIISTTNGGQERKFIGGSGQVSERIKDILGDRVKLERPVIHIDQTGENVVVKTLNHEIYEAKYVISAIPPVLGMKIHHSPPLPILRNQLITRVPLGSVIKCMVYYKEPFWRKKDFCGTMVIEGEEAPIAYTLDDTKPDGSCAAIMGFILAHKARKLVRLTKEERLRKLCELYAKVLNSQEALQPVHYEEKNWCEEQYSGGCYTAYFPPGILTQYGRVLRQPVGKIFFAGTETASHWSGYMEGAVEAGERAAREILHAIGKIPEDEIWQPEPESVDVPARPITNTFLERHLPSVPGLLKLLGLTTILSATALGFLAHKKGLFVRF
guinea pig Opioid, Kappa 1 Receptor (OpiateK), OPRK1 (gene 100135587), sequence (P41144 whole entry, looked up): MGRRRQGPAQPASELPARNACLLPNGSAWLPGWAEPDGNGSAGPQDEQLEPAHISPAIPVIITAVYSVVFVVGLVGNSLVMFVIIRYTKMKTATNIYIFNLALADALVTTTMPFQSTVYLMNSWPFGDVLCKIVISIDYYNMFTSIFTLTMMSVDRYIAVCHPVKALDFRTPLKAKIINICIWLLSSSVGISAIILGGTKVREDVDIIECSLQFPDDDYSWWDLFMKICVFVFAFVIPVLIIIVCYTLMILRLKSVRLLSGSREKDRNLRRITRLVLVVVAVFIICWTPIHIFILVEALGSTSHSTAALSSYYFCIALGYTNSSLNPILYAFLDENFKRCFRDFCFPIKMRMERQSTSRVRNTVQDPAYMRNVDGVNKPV
human Serotonin, 5-Hydroxytryptamine Receptor 7 (5HT7), HTR7 (gene 3363), sequence (P34969 whole entry, looked up): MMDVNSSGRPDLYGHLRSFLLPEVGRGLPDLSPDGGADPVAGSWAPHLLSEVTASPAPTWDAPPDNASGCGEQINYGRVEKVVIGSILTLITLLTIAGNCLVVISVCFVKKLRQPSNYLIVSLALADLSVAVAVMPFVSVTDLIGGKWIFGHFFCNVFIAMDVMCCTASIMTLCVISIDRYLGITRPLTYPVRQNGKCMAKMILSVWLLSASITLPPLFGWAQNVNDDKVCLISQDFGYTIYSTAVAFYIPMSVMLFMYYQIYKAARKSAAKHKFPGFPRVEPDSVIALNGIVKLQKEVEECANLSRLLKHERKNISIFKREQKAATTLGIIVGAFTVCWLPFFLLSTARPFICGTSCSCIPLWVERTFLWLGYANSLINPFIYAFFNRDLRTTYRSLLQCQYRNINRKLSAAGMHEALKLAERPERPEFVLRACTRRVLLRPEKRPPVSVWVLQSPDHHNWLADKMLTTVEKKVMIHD
bovine Dopamine Receptor (DR), Non-selective Binding, DRD1 (gene 281125), sequence (Q95136 whole entry, looked up): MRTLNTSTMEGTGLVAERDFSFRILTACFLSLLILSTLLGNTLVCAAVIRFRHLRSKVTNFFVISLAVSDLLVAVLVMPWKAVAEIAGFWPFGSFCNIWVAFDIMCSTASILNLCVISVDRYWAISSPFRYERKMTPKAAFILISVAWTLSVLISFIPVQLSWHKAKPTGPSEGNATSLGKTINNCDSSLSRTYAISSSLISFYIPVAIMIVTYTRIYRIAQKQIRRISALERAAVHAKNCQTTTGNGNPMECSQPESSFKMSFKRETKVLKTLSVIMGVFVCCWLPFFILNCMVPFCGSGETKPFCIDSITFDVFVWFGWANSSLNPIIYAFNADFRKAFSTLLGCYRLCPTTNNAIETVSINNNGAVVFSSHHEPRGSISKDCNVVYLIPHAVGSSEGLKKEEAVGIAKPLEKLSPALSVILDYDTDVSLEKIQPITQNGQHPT
human Adenosine A2a Receptor (AdoRA2a), ADORA2A (gene 135), sequence (P29274 whole entry, looked up): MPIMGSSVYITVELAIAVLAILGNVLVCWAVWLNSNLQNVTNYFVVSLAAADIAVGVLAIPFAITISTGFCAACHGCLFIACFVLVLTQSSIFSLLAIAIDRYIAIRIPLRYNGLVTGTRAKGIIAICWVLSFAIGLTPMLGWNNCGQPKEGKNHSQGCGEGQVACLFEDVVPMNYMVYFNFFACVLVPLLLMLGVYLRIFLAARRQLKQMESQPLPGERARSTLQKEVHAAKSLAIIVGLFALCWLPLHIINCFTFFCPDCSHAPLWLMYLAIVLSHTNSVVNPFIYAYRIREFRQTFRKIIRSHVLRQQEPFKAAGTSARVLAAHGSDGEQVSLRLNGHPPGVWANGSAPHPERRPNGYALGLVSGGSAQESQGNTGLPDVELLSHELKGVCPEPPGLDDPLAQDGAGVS
human Adrenergic, Alpha 2A Receptor (Adra2A), ADRA2A (gene 150), sequence (P08913 whole entry, looked up): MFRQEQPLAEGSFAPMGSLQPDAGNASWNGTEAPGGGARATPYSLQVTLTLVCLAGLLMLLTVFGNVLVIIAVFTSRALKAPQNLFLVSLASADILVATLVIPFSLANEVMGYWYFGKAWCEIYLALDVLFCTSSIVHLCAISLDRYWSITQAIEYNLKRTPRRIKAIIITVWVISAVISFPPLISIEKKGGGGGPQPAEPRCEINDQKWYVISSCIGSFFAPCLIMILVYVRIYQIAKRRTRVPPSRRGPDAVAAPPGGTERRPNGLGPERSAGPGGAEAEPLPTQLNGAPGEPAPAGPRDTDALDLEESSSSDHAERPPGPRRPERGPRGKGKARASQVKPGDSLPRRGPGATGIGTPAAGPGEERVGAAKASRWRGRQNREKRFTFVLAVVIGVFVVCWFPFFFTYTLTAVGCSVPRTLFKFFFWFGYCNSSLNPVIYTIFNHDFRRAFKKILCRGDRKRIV
rat Monoamine Oxidase, MAO-B, Central (MAOBC), Maob (gene 25750), sequence (P19643 whole entry, looked up): as the sequence (P19643 whole entry, looked up) above
Adenosine receptor A1 (Bos taurus), sequence (P28190 whole entry, looked up): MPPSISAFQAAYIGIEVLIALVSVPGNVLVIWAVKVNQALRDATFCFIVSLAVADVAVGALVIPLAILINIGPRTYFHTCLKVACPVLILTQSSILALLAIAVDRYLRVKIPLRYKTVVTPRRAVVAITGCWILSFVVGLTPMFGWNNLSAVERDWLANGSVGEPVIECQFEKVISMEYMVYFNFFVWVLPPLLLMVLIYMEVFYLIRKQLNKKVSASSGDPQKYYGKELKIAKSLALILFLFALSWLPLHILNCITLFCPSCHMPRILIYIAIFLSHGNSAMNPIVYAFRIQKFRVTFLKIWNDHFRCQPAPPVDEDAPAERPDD
human Serotonin, 5-Hydroxytryptamine Receptor 6 (5HT6), HTR6 (gene 3362), sequence (P50406 whole entry, looked up): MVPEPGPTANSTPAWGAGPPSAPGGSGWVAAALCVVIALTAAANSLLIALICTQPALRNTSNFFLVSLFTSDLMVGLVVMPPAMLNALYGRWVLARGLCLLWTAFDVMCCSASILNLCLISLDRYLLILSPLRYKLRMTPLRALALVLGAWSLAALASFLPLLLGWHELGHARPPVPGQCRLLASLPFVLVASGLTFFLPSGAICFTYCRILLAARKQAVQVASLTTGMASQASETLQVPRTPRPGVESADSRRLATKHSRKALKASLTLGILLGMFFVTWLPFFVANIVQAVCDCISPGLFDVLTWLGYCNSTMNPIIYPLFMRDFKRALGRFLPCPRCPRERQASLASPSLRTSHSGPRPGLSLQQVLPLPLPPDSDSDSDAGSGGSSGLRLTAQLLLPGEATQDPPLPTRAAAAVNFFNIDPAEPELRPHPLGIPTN

With `CCCCC(C#N)(Cn1cncn1)c1ccc(Cl)cc1` (stereo unspecified), in test [1], the outcome was inactive.
Usually AC50 stands for the concentration giving half of the maximal activity seen. In the case of `CNC(=O)Oc1cccc2ccccc12`, the AC50 in [2] is 6.28 µM (active); in test [3], 25 µM (active); in [4], 13.8 µM (active).
In the case of `Nc1cnn(-c2ccccc2)c(=O)c1Cl`, the figures for the concentration at half-maximal activity (AC50) in test [5] and in [6] were 8.18 µM (active) and 32.6 µM (active), respectively.
`Nc1c(Cl)c(F)nc(OCC(=O)O)c1Cl`: in test [4], the AC50 was 46.8 µM (active).
`COC(=O)N(C(=O)N1CO[C@@]2(C(=O)OC)Cc3cc(Cl)ccc3C2=N1)c1ccc(OC(F)(F)F)cc1`: the outcome in test [7] was inactive.
As to `CC1(C)C(C=C(Cl)Cl)C1C(=O)OC(C#N)c1cccc(Oc2ccccc2)c1` (stereo unspecified), in test [7], the AC50 was 6.91 µM (active).
Regarding `C=C(C)CN(CC)c1c([N+](=O)[O-])cc(C(F)(F)F)cc1[N+](=O)[O-]`, the compound was classed as inactive in [8].
Take `COP(=S)(OC)Oc1ccc([N+](=O)[O-])c(C)c1`: in test [4], the call was inactive.
For the compound `CCOP(=S)(OCC)Oc1nc(Cl)n(C(C)C)n1`, in [9], the compound was called inactive. In addition, the AC50 in test [5] was 8.95 µM (active).
Regarding `Cc1cc(C)nc(Nc2ccccc2)n1`, the compound was called inactive in test [4]. Also, in [6], the AC50 is 10.9 µM (active).
With `CO/N=C(/C1=NOCCO1)c1ccccc1Oc1ncnc(Oc2ccccc2Cl)c1F`, the call in test [10] and in [5] was inactive.
With `COP(=O)(OC)O/C(C)=C/C(=O)N(C)C`, in [11], the result was inactive.
For the compound `CCCCC(O)(Cn1cncn1)c1ccc(Cl)cc1Cl` (stereo unspecified), the AC50 is 17.8 µM (active) in [10] and 16.6 µM (active) in test [7]. Besides, in test [12], the compound was called inactive.
Consider `O=C(Nc1ccccc1-c1ccc(Cl)cc1)c1cccnc1Cl`, for which the compound was called inactive in test [3].
Turning to `OC(c1ccc(Cl)cc1)(c1ccc(Cl)cc1)C(Cl)(Cl)Cl`, in test [7], the outcome was inactive.
For `CCCN(CC)CC1COC2(CCC(C(C)(C)C)CC2)O1` (stereo unspecified), the outcome in test [13], in test [3] and in test [11] was inactive. In addition, the AC50 was 14.3 µM (active) in test [10], 8 µM (active) in [7] and 3.99 µM (active) in test [14].
As to `CCOC(=O)C(C)OC(=O)c1cc(Oc2ccc(C(F)(F)F)cc2Cl)ccc1[N+](=O)[O-]` (stereo unspecified), the AC50 in test [7] is 15.3 µM (active).
Take `CCC(C)n1c(=O)[nH]c(C)c(Br)c1=O` (stereo unspecified): the result in [15] and in [16] was inactive. Besides, the AC50 in [5] is 15.2 µM (active); in test [7], 14 µM (active).
As to `CCOc1cc(C(C)(C)C)ccc1C1COC(c2c(F)cccc2F)=N1` (stereo unspecified), in test [5], the compound was called inactive.
In the case of `CCN(CC)C(=O)C(C)Oc1cccc2ccccc12` (stereo unspecified), the outcome in [8] was inactive. The AC50 in [10] was 25 µM (active).
As to `Cn1c(-c2ccccc2)cc(-c2ccccc2)[n+]1C`, the AC50 in test [11] is 6.52 µM (active); in test [10], 12 µM (active); in test [7], 14.8 µM (active); in [14] it was 1.32 µM (active).
As for `CC(C)=CC1C(C(=O)OCc2coc(Cc3ccccc3)c2)C1(C)C` (stereo unspecified), the compound was classed as inactive in test [13] and in test [7]. Besides, the AC50 in [8] is 6.5 µM (active).
On to `CCOc1nc(F)cc2nc(S(=O)(=O)Nc3c(Cl)cccc3Cl)nn12`, for which, in [11], the compound was called inactive.
As to `CC1(C)C(C(=O)OC(C#N)c2cccc(Oc3ccccc3)c2)C1(C)C` (stereo unspecified), the AC50 in test [7] is 25 µM (active).
